This passage reports Potency and outcome results from PubChem BioAssay (Tox21).

A number with no mark means an inactive call. Results filed as inconclusive are left out. The source made the active and inactive calls. Unless noted, the call rests on the fitted dose curve.

Assay [1] is described as follows: Nuclear factor erythroid 2-related factor 2/antioxidant responsive element (Nrf2/ARE) small molecule agonists: qHTS cell viability counter screen in human keratinocytes (AID 1919968; active means well fitted curve in the direction sought with a large enough effect in the repeat runs; an effect the other way counts as inactive or inconclusive; further: nearly all actives have a fitted effect of over 55% in size; further: potency means the concentration at half of the fitted maximal effect). A digest of the protocol:
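Viability counter-screen: KeratinoSens reporter cells, DMSO-delivered compounds, 23 h at 37 C, CellTiter-Fluor fluorescence.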

The nature of assay [2]: Nuclear factor erythroid 2-related factor 2/antioxidant responsive element (Nrf2/ARE) small molecule agonists: luciferase reporter gene qHTS assay in human keratinocytes (AID 1919969). Further: nearly all actives have a fitted effect of over 35% in size. Further: potency means the concentration at half of the fitted maximal effect.
Assay [3] has as its target Gonadotropin-releasing hormone receptor (Homo sapiens) (UniProt P30968). Put plainly: Human gonadotropin-releasing hormone receptor (GnRHR) small molecule agonists, calcium flux assay in GnRHR-HEK293 cells (AID 1920063). Further: nearly all actives have a fitted effect of over 35% in size. A digest of the protocol: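 Tox21-format agonist screen using human GnRHR-expressing HEK293 cells and a fluorescent calcium dye; kinetic 3-min fluorescence reading after compound addition, 15-point concentration series run in triplicate.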
Background: Calcium assays in cells follow changes in intracellular calcium, usually with a dye or a luminescent sensor.

Assay [4] has as its target KiSS-1 receptor (Homo sapiens) (UniProt Q969F8). Put plainly: Human kisspeptin (KISS1R) small molecule agonists, calcium flux assay in KISS1R-HEK293 cells (AID 1920064; active means well fitted curve in the direction sought with a large enough effect in the repeat runs; an effect the other way counts as inactive or inconclusive). A digest of the protocol: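 Intracellular calcium mobilization in KISS1R-HEK293 cells was recorded by fluorescence (Ex/Em 480/540) for 3 min following compound addition to cells pre-loaded 1 h with calcium dye.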

Assay [5] in a line: p53 small molecule agonists, cell-based qHTS assay with human liver microsomes (AID 1963577). A digest of the protocol:
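Compounds act here after metabolic activation: human liver microsomes and NADPH, both at 0.5 mg/mL final, were co-added to p53RE-bla cells. Incubation ran 16 h at 37 C, followed by LiveBLAzer detection.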

The nature of assay [6]: p53 small molecule agonists, cell-based qHTS assay with human liver microsomes: qHTS cell viability counter screen (AID 1963579). Further: nearly all actives have a fitted effect of over 45% in size. Further: potency means the concentration at half of the fitted maximal effect. A digest of the protocol:
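Cells carrying the p53 response-element beta-lactamase reporter are treated for 16 h at 37 C with test compounds in the presence of human liver microsomes and NADPH (both 0.5 mg/mL final); ATP-based CellTiter-Glo luminescence then reports viability.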

The nature of assay [7]: p53 small molecule agonists, cell-based qHTS assay with rat liver microsomes: qHTS cell viability counter screen (AID 1963580). Further: nearly all actives have a fitted effect of over 45% in size. A digest of the protocol: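 In HCT-116 cells carrying a p53 response element-bla reporter, compounds were metabolically activated in situ by rat liver microsomes with NADPH over 16 h. Cell ATP content then served as the cytotoxicity measure.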
(In qHTS, concentration-response curves come from the screen itself.)

Assay [8] can be described thus: p53 small molecule agonists, cell-based qHTS assay: qHTS cell viability counter screen (AID 1963581). Further: nearly all actives have a fitted effect of over 45% in size. A digest of the protocol: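 Compounds are pinned onto HCT-116 p53RE-bla cells and left 16 h at 37 C. Following the reporter FRET read, ATP is quantified by CellTiter-Glo luminescence after 30 min at room temperature.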
Assay [9] can be described thus: cAMP Responsive Elements (CRE) small molecule antagonists, cell-based qHTS assay (AID 1963591; active means well fitted inhibition curve with a large enough effect in the signal ratio in the repeat runs, not every such curve was filed as active; the % refers to the signal ratio). A digest of the protocol:
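qHTS in CRE-bla HEK 293T cells: compound in DMSO, then 0.25 uM NKH477 (final), 3 h at 37 °C/5% CO2; beta-lactamase FRET read-out after 2 h substrate incubation.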

In assay [10] the target is Beta-2 adrenergic receptor (Homo sapiens) (UniProt P07550). Put plainly: Adrenergic beta2 receptor (ADRB2) small molecule antagonists, cell-based qHTS assay (AID 1963592). Further: series mostly up to about 92 µM; nearly all actives have a fitted effect of over 50% in size. A digest of the protocol:
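Cells (CHO, stable ADRB2 overexpression) incubated 18-20hr at 37C; compounds added from DMSO; agonist mix (1nM isoproterenol, 100uM IBMX, 25uM Ro-20-1724) added; 0.5hr RT; d2-cAMP and anti-cAMP-cryptate added; 1hr RT; 665/615 nm read.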

The target is the same in assay [11]. Put plainly: Adrenergic beta2 receptor (ADRB2) small molecule agonists, cell-based qHTS assay (AID 1963593).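 Further: CHO cells stably overexpressing human ADRB2.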 A digest of the protocol: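 CHO cells stably over-expressing ADRB2 were plated overnight at 37C, then dosed with compounds plus a stimulation mix containing 100uM IBMX and 25uM Ro-20-1724 for 0.5hr at room temperature. cAMP was measured by HTRF competition, 1hr.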

For assay [12], the target named is D(2) dopamine receptor (Homo sapiens) (UniProt P14416). Put plainly: Dopamine D2 receptor (DRD2) small molecule agonists, cell-based qHTS assay (AID 1963594). Further: nearly all actives have a fitted effect of over 35% in size. A digest of the protocol: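 HEK293 cells stably expressing DRD2 were cultured 24 h at 37 C, then given Ro20-1724 (0.1 mM final) and compounds for 10 min at room temperature. NKH477 (200nM) was then added for 30 min. cAMP was read by HTRF.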

Assay [13] has the same target. Put plainly: Dopamine D2 receptor (DRD2) small molecule antagonists, cell-based qHTS assay (AID 1963595; active means well fitted inhibition curve with a large enough effect in the signal ratio in the repeat runs, with a control signal flat; the % refers to the signal ratio). A digest of the protocol:
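Stable D2 receptor HEK293 line, 24 h after seeding. Compound preincubated 10 min, then quinpirole (12 nM) with forskolin analogue NKH477 (200 nM), 30 min, room temperature. Detection by time-resolved FRET of cAMP.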

Assay [14] in a line: p53 small molecule agonists, cell-based qHTS assay with rat liver microsomes (AID 1963578). A digest of the protocol: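 Read-out is beta-lactamase reporter fluorescence (LiveBLAzer, 2 h, room temperature, dark) in p53RE-bla cells treated 16 h at 37 C with compound, rat liver microsomes and NADPH, both 0.5 mg/mL final.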
For assay [15], the target named is 5-hydroxytryptamine receptor 2A (Homo sapiens) (UniProt P28223). Put plainly: 5-hydroxytryptamine receptor 2A (HTR2A) small molecule antagonists, cell-based qHTS assay (AID 1963586). Further: nearly all actives have a fitted effect of over 45% in size. A digest of the protocol: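 Antagonist-mode intracellular calcium assay: DOI (4 nM) added after 5 min compound pre-incubation at room temperature to dye-loaded HTR2A-CHO cells. Fluorescence followed for 3 min, sampled every second.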

Assay [16] has the same target. Put plainly: 5-hydroxytryptamine receptor 2A (HTR2A) small molecule agonists, cell-based qHTS assay (AID 1963587). Further: nearly all actives have a fitted effect of over 30% in size. A digest of the protocol: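 HTR2A-CHO cells, plated 18 h at 37 C/5% CO2, dye-loaded 1 h at 37 C; compounds in DMSO added by pin tool (agonist mode). Intracellular calcium flux read as kinetic fluorescence on FDSS over 2 min at 1 s intervals.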
The target in assay [17] is Muscarinic acetylcholine receptor M1 (Homo sapiens) (UniProt P11229). Put plainly: Cholinergic receptor muscarinic 1 (CHRM1) small molecule antagonists, cell-based qHTS assay (AID 1963588). Further: nearly all actives have a fitted effect of over 40% in size. A digest of the protocol:
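CHRM1-CHO calcium-flux assay, antagonist mode. Cells were seeded 18 h, dye-loaded 1 h at 37 C and given compound for 5 min at RT, then acetylcholine was added at 50nM. FDSS fluorescence was read 3 min; 15 concentrations, three runs.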

For assay [18] the target is unchanged. Put plainly: Cholinergic receptor muscarinic 1 (CHRM1) small molecule agonists, cell-based qHTS assay (AID 1963589). Further: nearly all actives have a fitted effect of over 35% in size. A digest of the protocol: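 Stable CHRM1-CHO cells (human receptor) were incubated 18 h, dye-loaded for 1 h at 37 C and exposed to test compounds for agonist activity, with calcium-dependent fluorescence followed kinetically.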
Assay [19] in a line: p53 small molecule agonists, cell-based qHTS assay (AID 1963582; active means well fitted activation curve with a large enough effect in the signal ratio in the repeat runs, not every such curve was filed as active; the % refers to the signal ratio). A digest of the protocol: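 Agonist activity was scored from beta-lactamase FRET fluorescence in p53RE-bla cells treated 16 h at 37 C with compounds in DMSO, substrate incubation being 2 h at room temperature.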
Assay [20] is described as follows: cAMP Responsive Elements (CRE) small molecule agonists, cell-based qHTS assay (AID 1963590). A digest of the protocol: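 FRET-based beta-lactamase readout (LiveBLAzer B/G, 2 h RT) quantified CRE activation in HEK 293T CRE-bla cells after 3 h treatment with DMSO-dissolved compounds.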

Sequence of 5-hydroxytryptamine receptor 2A (Homo sapiens) (P28223 whole entry, looked up): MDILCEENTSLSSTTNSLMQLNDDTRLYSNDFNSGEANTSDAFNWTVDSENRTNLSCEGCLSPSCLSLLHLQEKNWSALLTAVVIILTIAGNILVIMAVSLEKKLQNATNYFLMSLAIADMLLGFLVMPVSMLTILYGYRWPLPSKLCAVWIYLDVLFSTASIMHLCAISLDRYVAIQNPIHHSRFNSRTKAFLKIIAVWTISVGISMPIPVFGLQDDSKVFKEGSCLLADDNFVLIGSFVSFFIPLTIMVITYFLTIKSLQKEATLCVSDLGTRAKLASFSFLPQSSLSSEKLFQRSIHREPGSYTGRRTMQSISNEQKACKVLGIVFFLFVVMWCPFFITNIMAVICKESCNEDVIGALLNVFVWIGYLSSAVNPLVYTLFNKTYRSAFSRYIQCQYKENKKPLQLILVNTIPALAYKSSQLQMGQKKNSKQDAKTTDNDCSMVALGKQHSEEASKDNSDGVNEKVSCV
Sequence of Gonadotropin-releasing hormone receptor (Homo sapiens) (P30968 whole entry, looked up): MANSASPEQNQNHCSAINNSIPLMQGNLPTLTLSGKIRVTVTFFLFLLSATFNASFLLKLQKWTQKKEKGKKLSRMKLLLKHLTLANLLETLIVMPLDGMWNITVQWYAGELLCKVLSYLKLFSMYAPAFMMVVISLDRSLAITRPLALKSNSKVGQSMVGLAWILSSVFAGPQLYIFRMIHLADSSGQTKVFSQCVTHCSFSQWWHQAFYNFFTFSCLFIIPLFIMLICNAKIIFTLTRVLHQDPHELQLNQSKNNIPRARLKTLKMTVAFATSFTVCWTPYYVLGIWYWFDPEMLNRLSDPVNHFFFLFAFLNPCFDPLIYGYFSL
Sequence of Beta-2 adrenergic receptor (Homo sapiens) (P07550 whole entry, looked up): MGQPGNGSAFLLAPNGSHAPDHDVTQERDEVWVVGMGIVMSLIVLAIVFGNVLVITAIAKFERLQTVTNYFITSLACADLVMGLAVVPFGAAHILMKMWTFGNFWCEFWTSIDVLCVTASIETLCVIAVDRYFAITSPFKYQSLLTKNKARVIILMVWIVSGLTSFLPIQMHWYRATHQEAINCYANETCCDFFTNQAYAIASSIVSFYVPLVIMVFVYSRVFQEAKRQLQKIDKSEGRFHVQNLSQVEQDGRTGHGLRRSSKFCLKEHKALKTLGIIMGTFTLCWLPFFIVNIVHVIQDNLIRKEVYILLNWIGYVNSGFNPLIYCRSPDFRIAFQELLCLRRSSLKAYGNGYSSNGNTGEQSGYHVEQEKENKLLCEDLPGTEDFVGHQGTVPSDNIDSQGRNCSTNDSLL
Sequence of Muscarinic acetylcholine receptor M1 (Homo sapiens) (P11229 whole entry, looked up): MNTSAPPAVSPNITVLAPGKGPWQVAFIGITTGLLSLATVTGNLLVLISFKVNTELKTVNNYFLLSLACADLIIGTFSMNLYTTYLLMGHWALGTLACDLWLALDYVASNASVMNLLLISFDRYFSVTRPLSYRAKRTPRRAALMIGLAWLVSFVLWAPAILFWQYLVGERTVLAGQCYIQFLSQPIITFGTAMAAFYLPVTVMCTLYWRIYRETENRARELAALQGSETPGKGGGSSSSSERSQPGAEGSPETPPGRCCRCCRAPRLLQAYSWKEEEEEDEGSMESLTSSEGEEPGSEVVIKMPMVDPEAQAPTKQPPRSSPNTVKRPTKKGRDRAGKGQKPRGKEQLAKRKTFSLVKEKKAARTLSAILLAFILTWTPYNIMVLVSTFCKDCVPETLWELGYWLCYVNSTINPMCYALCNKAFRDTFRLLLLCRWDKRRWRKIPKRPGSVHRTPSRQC
Sequence of KiSS-1 receptor (Homo sapiens) (Q969F8 whole entry, looked up): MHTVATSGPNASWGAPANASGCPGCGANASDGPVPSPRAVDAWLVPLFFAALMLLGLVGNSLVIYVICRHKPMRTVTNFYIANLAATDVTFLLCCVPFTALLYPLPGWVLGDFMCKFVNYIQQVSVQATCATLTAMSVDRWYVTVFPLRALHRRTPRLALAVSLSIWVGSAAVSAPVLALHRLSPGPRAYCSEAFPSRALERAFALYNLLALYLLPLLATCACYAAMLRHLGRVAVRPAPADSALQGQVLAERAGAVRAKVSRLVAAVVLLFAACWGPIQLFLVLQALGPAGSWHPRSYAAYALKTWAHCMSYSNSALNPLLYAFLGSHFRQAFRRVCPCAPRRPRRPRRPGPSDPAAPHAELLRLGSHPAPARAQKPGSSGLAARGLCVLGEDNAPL
Sequence of D(2) dopamine receptor (Homo sapiens) (P14416 whole entry, looked up): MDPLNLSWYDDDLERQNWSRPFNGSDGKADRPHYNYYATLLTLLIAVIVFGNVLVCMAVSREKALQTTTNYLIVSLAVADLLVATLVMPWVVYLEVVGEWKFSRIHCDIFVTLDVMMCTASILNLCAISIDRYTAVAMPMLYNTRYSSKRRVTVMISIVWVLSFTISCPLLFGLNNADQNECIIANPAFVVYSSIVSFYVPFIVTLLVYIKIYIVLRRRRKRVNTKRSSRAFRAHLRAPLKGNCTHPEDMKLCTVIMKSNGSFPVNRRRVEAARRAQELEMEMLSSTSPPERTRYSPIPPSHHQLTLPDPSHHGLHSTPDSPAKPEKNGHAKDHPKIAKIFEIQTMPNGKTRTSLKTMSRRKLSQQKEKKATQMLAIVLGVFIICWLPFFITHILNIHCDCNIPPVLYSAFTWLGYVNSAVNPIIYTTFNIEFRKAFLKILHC

`C=C1CC[C@H](O)C/C1=C\C=C1/CCC[C@]2(C)[C@@H]([C@H](C)CCCC(C)C)CC[C@@H]12`: the Potency entry in assay [1], in assay [3], in assay [5], in assay [6], in assay [7] and in [8] was “inactive” throughout. The Potency result in assay [9], in assay [10], in [11], in [12] and in [13] was “inactive” each time. For the same compound, the Potency in assay [2] was 21.5 µM (active). Besides, in [4], the outcome was inactive.

Regarding `O=C(O)Cc1sc(-c2ccccc2)nc1-c1ccc(Cl)cc1`, the Potency result in assay [1], in assay [2], in assay [3], in assay [5], in assay [14] and in assay [6] was “inactive” in each case. Moreover, the Potency entry in assay [7], in assay [15], in [16], in [17], in [18] and in assay [10] was “inactive” in each case. Also, the Potency entry in assay [11] and in [13] was “inactive” throughout. Further, in assay [4], the result was inactive.

As for `CCN(CC)c1cccc(C)c1`, the Potency entry in assay [1], in [2], in [3], in assay [14], in assay [6] and in assay [7] was “inactive” in each case. The Potency result in assay [8], in [19], in assay [15], in assay [16], in [17] and in assay [18] was “inactive” throughout. The Potency entry in [20], in assay [9], in assay [10], in assay [12] and in [13] was “inactive” each time. For the same compound, in assay [4], the result was inactive.

For `c1cc[nH]c1`, the Potency entry in assay [1], in assay [2], in assay [3], in assay [5], in assay [6] and in assay [7] was “inactive” each time. The Potency result in assay [8], in [19], in assay [15], in [16], in assay [17] and in assay [18] was “inactive” in each case. Moreover, the Potency entry in [20], in assay [9] and in assay [12] was “inactive” throughout. Besides, in assay [4], the result was inactive.

In the case of `CC(=O)Oc1cc(C(C)C)c(OCCN(C)C)cc1C`, the Potency entry in assay [1], in assay [2], in [3], in assay [5], in assay [14] and in assay [15] was “inactive” in each case. The Potency result in assay [16], in assay [17], in assay [18], in [20], in assay [9] and in assay [10] was “inactive” each time. Further, the Potency result in [12] and in [13] was “inactive” each time. For the same compound, in assay [4], the result was inactive.

Consider `CC1=C2[C@H](/C=C(\C)C(=O)O)CC[C@@H](C)[C@H]2CC1`, for which the values for the Potency in [1] and in assay [6] were 44.9 µM (active) and 29.9 µM (active), respectively. Further, the Potency entry in assay [2], in assay [3], in [5], in assay [7], in assay [19] and in [15] was “inactive” in each case. The Potency entry in assay [16], in assay [18], in [10], in [12] and in [13] was “inactive” each time. Also, in [4], the outcome was inactive.

Take `O=c1c(-c2ccccc2)c1-c1ccccc1`: the Potency in [1] was 1.19 µM (active); in [2], 2.66 µM (active). In addition, the Potency entry in assay [3], in assay [5], in assay [14], in assay [6], in assay [7] and in assay [15] was “inactive” throughout. In addition, the Potency entry in assay [16], in assay [17], in [18], in assay [10], in [12] and in [13] was “inactive” each time. Further, the result in assay [4] was inactive.

With `Cc1ccc(C=O)s1`, the Potency result in assay [1], in assay [3], in assay [5], in assay [14], in assay [8] and in assay [16] was “inactive” in each case. Also, the Potency result in assay [17], in assay [18], in [9], in [11], in assay [12] and in assay [13] was “inactive” each time. In addition, the Potency in [2] was 68.6 µM (active); in [6], 40.8 µM (active). The result in assay [4] was inactive.
